# Screens from PubChem.
# This is a sample that favours compounds with a hit; in the whole collection about 1.3% have one here.
# LYPLA1 inh – blocks human lysophospholipase 1, a PME1 counter-screen; AID 2174; inhibition, % at 5.9 µM; 320,000 compounds, 0.16% hits; O75608; recombinant LYPLA1, FP-Rh probe fluorescence polarization;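 active means inhibition above the mean of all tested compounds plus 3 SD, set per campaign, cut at about 14% in these data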;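 further: inhibitors block serine hydrolase probe labeling of LYPLA1 so polarization falls; 0% = enzyme with DMSO and 100% = wells lacking LYPLA1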
# Target sequence (O75608 whole entry, looked up): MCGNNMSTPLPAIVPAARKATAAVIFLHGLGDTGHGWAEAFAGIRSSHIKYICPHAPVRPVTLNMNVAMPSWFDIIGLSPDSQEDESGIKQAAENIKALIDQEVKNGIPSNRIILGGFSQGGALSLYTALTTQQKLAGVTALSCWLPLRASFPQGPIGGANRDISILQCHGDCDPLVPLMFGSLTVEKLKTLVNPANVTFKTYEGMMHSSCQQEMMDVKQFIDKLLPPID
# PME-1 inh – PME-1 (human) inhibition. Q9Y570. recombinant PME-1, FP-Rh probe fluorescence polarization. 320,000 compounds, 0.53% hits. inhibition, % at 5.9 µM;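 active means inhibition above the campaign mean of all compounds plus 3 SD, cut at about 26% in these data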;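 further: competitive labeling of PME-1 active site by serine hydrolase directed probe; 0% = PME-1 with DMSO and 100% = wells lacking PME-1 enzyme; inhibitors block probe labeling so polarization falls and inhibition rises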
# Target sequence (Q9Y570 whole entry, looked up): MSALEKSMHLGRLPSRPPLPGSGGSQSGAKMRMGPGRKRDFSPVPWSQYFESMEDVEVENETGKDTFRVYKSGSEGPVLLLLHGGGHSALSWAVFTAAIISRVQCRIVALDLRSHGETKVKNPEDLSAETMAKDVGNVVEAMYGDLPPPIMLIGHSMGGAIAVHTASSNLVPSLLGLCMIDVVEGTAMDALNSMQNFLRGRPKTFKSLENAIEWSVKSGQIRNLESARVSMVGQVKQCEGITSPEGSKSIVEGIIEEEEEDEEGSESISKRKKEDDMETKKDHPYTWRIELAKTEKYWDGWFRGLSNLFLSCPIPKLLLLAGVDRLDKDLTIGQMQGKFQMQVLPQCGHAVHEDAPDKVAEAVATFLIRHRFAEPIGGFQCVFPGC
# LYPLA2 inh – counter-screen for PME1 inhibitors: inhibitors of human LYPLA2; O95372; recombinant LYPLA2, FP-Rh probe fluorescence polarization; inhibition, % at 5.9 µM; 320,000 compounds, 0.38% hits;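 active means inhibition above the screen-wide mean plus 3 SD, limit set per campaign, cut at about 26% in these data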;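 further: 0% = LYPLA2 with DMSO and 100% = wells lacking LYPLA2 enzyme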
# Fam108B counter – counter-screen for RBBP9 inhibitors: inhibitors of mouse Fam108B; recombinant Fam108B, FP-Rh probe fluorescence polarization; inhibition, % at 9.51 µM; 300,000 compounds, 0.33% hits; AID 1947;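 active means inhibition above the screen mean inhibition plus 3 SD, computed separately per campaign, cut at about 18% in these data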;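 further: inhibitors lower polarization as less probe binds the enzyme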
# PREPL inhibitor – inhibitors of human prolyl oligopeptidase-like enzyme PREPL. recombinant PREPL, fluorescence polarization activity-based probe. inhibition, % at 5.96 µM. 320,000 compounds, 0.68% hits; in the data active means inhibition above about 43%;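 further: 0% = enzyme with DMSO and 100% = wells lacking enzyme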
# Fam108b inh conf – Fam108b (mouse) hydrolase inhibition, confirmation assay; shares compounds with Fam108B counter; recombinant Fam108b, FP-Rh probe fluorescence polarization; inhibition, % at 9.51 µM; 930 compounds, 44% hits;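 active means inhibition above a limit from the primary screen, the mean over all compounds plus 3 SD, cut at about 19% in these data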;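 further: 0% = median of active Fam108b wells and 100% = catalytically dead S170A mutant; inhibitors free the probe so polarization falls as inhibition rises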
# Fam108b ABPP HTS – mouse ABHD17B inhibition. shares compounds with Fam108B counter. recombinant Fam108b, gel-based ABPP, fluorophosphonate probe. inhibition, % at 20 µM. 260 compounds, 44% hits; in the data active means inhibition above about 40%
# An asterisk follows results filed as active; . = no result given.
SMILES,LYPLA1 inh,PME-1 inh,LYPLA2 inh,Fam108B counter,PREPL inhibitor,Fam108b inh conf,others
O=S(=O)(Nc1c(S(=O)(=O)c2ccccc2)c2nc3ccccc3nc2n1C1CCCCC1)c1ccccc1,-2,-10,2,3,-9,.,
COCCNC(=S)N1CCCC(CO)C1 (centres undefined),0,1,-2,0,5,.,
COc1ccc(CN=Cc2[nH]c3ccc(Br)c(Cl)c3c2O)cc1,-4,14,4,19*,14,12,
c1coc(-c2nc(-c3ccco3)c(-c3ccco3)nc2-c2ccco2)c1,-15,4,-1,71*,71*,10,
Brc1cc2c(cc1/C=N/Nc1nc3ccccc3s1)OCO2,0,4,-1,7,-13,.,
COc1ccc(NC(=O)C2CCCN(S(=O)(=O)c3ccc(Cl)cc3)C2)cc1OC (centres undefined),-1,-3,6,2,-1,.,
CC(=O)c1cc(O)c2ccccc2c1O,6,39*,1,31*,10,18,
Cc1nn(C(C)C(=O)NCCc2ccco2)c(=O)c2nn(-c3ccccc3)c(C)c12 (centres undefined),2,4,0,-7,3,.,
COc1ccc(OC)c(NC(=O)Nc2nnc(N3CCCCC3C)s2)c1 (centres undefined),-4,15,-6,4,20,.,
O=C(Nc1ccc(-c2csc(Nc3ccc(Cl)cc3)n2)cc1)c1cccc(C(F)(F)F)c1,-11,26*,6,50*,18,68*,Fam108b ABPP HTS=95*
COc1ccc(C2C3=C(CCCC3=O)NC3=C2C(=O)c2ccccc23)cc1 (centres undefined),0,10,4,20*,14,26*,
O=C(COC(=O)c1ccc2c(c1[N+](=O)[O-])C(=O)c1ccccc1C2=O)NC1CC1,-2,1,-11,-2,14,.,
COc1cc(NC(=O)COc2cc3oc(=O)cc(C)c3cc2Cl)cc(OC)c1OC,1,2,0,-1,2,.,
NC1=NC[C@H](Cc2ccccc2)N1CCCCC1CCCCC1,-1,5,2,1,-2,.,
Cc1nn(-c2ccccc2)c(N2CCCC2)c1/C=N/NC(=O)c1cc2ccccc2cc1O,-10,38*,1,27*,9,9,
CCOC(=O)c1cnc2ccc(C(=O)OC)cc2c1Nc1ccc(C(=O)O)cc1,-2,1,1,1,-3,.,
Cc1nnc(SCC(=O)Nc2sc3c(c2C#N)CCCC3)[nH]c1=O,-2,1,-10,-1,18,.,
O=C(NC(=S)NNC(=O)c1ccccc1O)c1cccc([N+](=O)[O-])c1,-3,5,-3,19*,13,10,
O=C(CCCSc1ccccc1)Nc1nc(-c2ccccn2)cs1,-3,1,-1,-1,4,.,
O=C(Nc1ccccc1)c1ccc2nc(-c3ccco3)c(-c3ccco3)nc2c1,-22,8,-14,48*,42,8,
CC1CCN(CCCNC(=O)c2cc3sccc3n2C)CC1,-2,0,2,-3,22,.,
Cn1ccs/c1=N\C(=O)Nc1cccc(C(F)(F)F)c1,5,-3,5,2,13,.,
O=C(c1cc(O)c(O)c([N+](=O)[O-])c1)c1ccccc1F,-1,12,2,49*,-3,91*,Fam108b ABPP HTS=0
Cc1ccc(NC(=O)CCc2nc3sc4c(c3c(=O)[nH]2)CCCC4)c(Br)c1,-4,-10,-5,0,-41,.,
OCCNC(=S)Nc1ccc2nsnc2c1,14,24,12,28*,22,-1,
SMILES,LYPLA1 inh,PME-1 inh,LYPLA2 inh,Fam108B counter,PREPL inhibitor,Fam108b inh conf,others
N#Cc1c(NC(=O)c2ccc(Br)o2)n(-c2ccccc2)c2nc3ccccc3nc12,0,17,1,33*,5,34*,Fam108b ABPP HTS=0
O=C1OC(Nc2cc(Br)cc3cccnc23)c2ccccc21 (centres undefined),11,28*,17,47*,33,7,
Oc1ccc(/C=N/Nc2ccc(Cl)nn2)c(O)c1O,-5,-3,1,23*,27,-8,
O=C(Nc1cccc(S(=O)(=O)N2CCCC2)c1)c1cc(-c2ccccn2)nc2ccccc12,-13,1,-16,-6,-1,.,
O=C(COc1ccc2ccc(=O)oc2c1)Nc1ccc(N2CCOCC2)cc1,0,2,2,9,11,.,
Nc1nn2c(-c3ccccc3)cc(=O)[nH]c2c1N=Nc1ccc(O)cc1,-7,17,-9,21*,36,17,
Cc1ccc2nc(/C(C#N)=C/c3ccc(O)c(O)c3)[nH]c2c1,-19,29*,-16,31*,33,17,
Cc1cc(NN=Cc2c(O)ccc3ccccc23)nc(-c2ccccc2O)n1,.,.,.,.,.,.,Fam108b ABPP HTS=95*
COC1(OC)N=C(N)C2(C#N)C(c3ccccc3)NC(C)=CC12C#N (centres undefined),0,1,-2,-6,1,.,
CC(=O)c1ccc(NC(=O)c2ccc3nc(-c4ccco4)c(-c4ccco4)nc3c2)cc1,-22,5,-9,40*,30,29*,
Cc1ccc(Cl)cc1N1CCN(S(=O)(=O)c2ccc3c(c2)CC(=O)N3C)CC1,1,-3,-2,-6,-3,.,
CCCC(=O)N/N=C1\CS(=O)(=O)N(C)c2ccsc21,-5,-7,-13,-2,-1,.,
CCOc1cc(CN2CCN(c3cccc(C(F)(F)F)c3)CC2)ccc1OC,-1,-3,-2,1,10,.,
Cc1ccc(C2=NN(C(=O)CNCCO)C(c3cccs3)C2)cc1 (centres undefined),-1,-3,0,-3,-39,.,
O=C(CCn1c(=O)[nH]c2ccsc2c1=O)N1CCN(c2cccc(Cl)c2)CC1,4,4,9,3,18,.,
Cc1nn(-c2ccccc2)c(N2CCCC2)c1/C=N/NC(=O)c1cccc(S(=O)(=O)Nc2ccc(Cl)cc2)c1,-14,15,-18,22*,14,-6,
Cc1ccccc1NC(=O)Cn1c([N+](=O)[O-])cnc1C,4,-2,18,6,15,.,
COc1cccc(C=NNc2nc(Nc3ccc([N+](=O)[O-])cc3)nc(N3CCCC3)n2)c1O,.,.,.,.,.,.,Fam108b ABPP HTS=90*
CC(C)c1ccc(-c2nc(N3CCCCC3)[nH]c(=O)c2C#N)cc1,0,4,-2,-2,8,.,
C=C(C)Cn1c(SCC(=O)N/N=C/c2c(O)ccc3ccccc23)nc2ccccc2c1=O,-4,-10,-8,29*,3,-15,
COc1ccc(N=Nc2nc3cc(Br)c(Br)cc3n2C)c(OC)c1,4,61*,10,31*,35,12,
Cc1ccc(OS(=O)(=O)c2c(C)nn(C)c2Cl)c(C)c1,0,7,6,2,-5,.,
